Results on 17 molecules are retold here after PubChem BioAssay (EPA / NIEHS).

Experiment [1] can be described thus: BSK_BT_PBMCCytotoxicity: PBMC Cytotoxicity Assessment in the BioMAP Diversity Plus: BT Assay (AID 2284225).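 Further: PBMC viability measured by Alamar Blue dye reduction fluorescence.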 Particulars: primary human B cells with PBMC. An outline of the steps: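 75,000 cells/well; cpd 1 h → SEB + TSST-1 (20 ng/mL final each) → 90 h → Alamar Blue 6 h → fluor. 546/580 nm. DMSO = neg. control/baseline.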
Read-out in experiment [2]: Secreted IgG (sIgG), gene 3500
Briefly: BSK_BT_sIgG: BioMAP Diversity Plus: BT Assay for Secreted IgG (sIgG) Biomarker Activity (AID 2284226). Particulars: primary human B cells with PBMC. A digest of the protocol:
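B cells co-cultured with PBMC were dosed with chemical and secreted IgG quantified by ELISA at 24 h. Activity was fitted in the positive direction relative to DMSO as negative control and baseline.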

Read-out in experiment [3]: Tumor necrosis factor (Homo sapiens) (UniProt P01375)
Briefly: BSK_BT_xTNFa: BioMAP Diversity Plus: BT Assay for Tumor necrosis factor alpha (TNF-alpha) Biomarker Activity (AID 2284230). Particulars: primary human B cells with PBMC. A digest of the protocol:
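Compounds were added to a B cell plus PBMC co-culture, and after 24 h secreted TNF-alpha was quantified with Luminex xMAP technology, with responses fitted upward from the DMSO control.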

Read-out in experiment [4]: Vascular cell adhesion molecule 1 (VCAM1), VCAM1 (gene 7412)
Briefly: BSK_MyoF_VCAM1: BioMAP Diversity Plus: MyoF Assay for Vascular cell adhesion molecule 1 (VCAM1) Biomarker Activity (AID 2284231). Particulars: primary human lung fibroblasts. An outline of the steps: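 Primary human lung fibroblasts (BioMAP MyoF system) dosed with chemical, VCAM-1 measured by ELISA 24 hours later. Fitted in the positive direction against DMSO; parallel SRB staining assessed cytotoxicity.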

Read-out in experiment [5]: Collagen I, COL1A1 (gene 1277)
The experiment in a line: BSK_MyoF_CollagenI: BioMAP Diversity Plus: MyoF Assay for Collagen I Biomarker Activity (AID 2284238). Particulars: primary human lung fibroblasts. A digest of the protocol:
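Primary human lung fibroblasts (MyoF system) treated 24 h; Collagen I quantified by ELISA and fitted in positive direction against DMSO. Parallel SRB total-protein staining assessed overt cytotoxicity.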

Read-out in experiment [6]: Actin alpha 1 (ACTA1), ACTA1 (gene 58)
The experiment in a line: BSK_MyoF_ACTA1: BioMAP Diversity Plus: MyoF Assay for Actin alpha 1 (ACTA1) Biomarker Activity (AID 2284244). Particulars: primary human lung fibroblasts. An outline of the steps:
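Human lung fibroblasts (MyoF system) dosed with test chemical for 24 h; α-SMA measured by ELISA. Gain of signal fitted relative to DMSO negative control as baseline.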

Read-out in experiment [7]: Basic fibroblast growth factor (bFGF), FGF2 (gene 2247)
The experiment in a line: BSK_MyoF_bFGF: BioMAP Diversity Plus: MyoF Assay for Basic fibroblast growth factor (bFGF) Biomarker Activity (AID 2284246). The conditions noted are these: primary human lung fibroblasts. An outline of the steps: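 Human lung fibroblasts were dosed with chemicals and bFGF was quantified by ELISA 24 h later. Activity was fitted in the gain-of-signal direction relative to DMSO as negative control and baseline. Parallel SRB total-protein staining tracked overt cytotoxicity.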

Read-out in experiment [8]: Collagen IV, COL4A1 (gene 1282)
Briefly: BSK_MyoF_CollagenIV: BioMAP Diversity Plus: MyoF Assay for Collagen IV Biomarker Activity (AID 2284247). Particulars: primary human lung fibroblasts. An outline of the steps: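 Primary human lung fibroblasts were exposed to test chemicals and sampled 24 h after dosing. Collagen IV levels were measured by ELISA and fitted in the positive direction against DMSO as negative control and baseline.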

Read-out in experiment [9]: Plasminogen activator inhibitor-1 (PAI1), SERPINE1 (gene 5054)
The experiment in a line: BSK_MyoF_PAI1: BioMAP Diversity Plus: MyoF Assay for Plasminogen activator inhibitor-1 (PAI1) Biomarker Activity (AID 2284256).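 On outcome: PAI-1 read 24 h after compound addition.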 Particulars: primary human lung fibroblasts. An outline of the steps: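 Primary human lung fibroblasts treated with chemical for 24 h; PAI-1 levels quantified by ELISA relative to DMSO. Cytotoxicity was assessed in parallel cultures by SRB total-protein staining (0.1% SRB after 10% TCA fixation, 560 nm).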

Read-out in experiment [10]: Interleukin-8 (IL8), CXCL8 (gene 3576)
The experiment in a line: BSK_MyoF_IL8: BioMAP Diversity Plus: MyoF Assay for Interleukin-8 (IL8) Biomarker Activity (AID 2284261). The conditions noted are these: primary human lung fibroblasts. An outline of the steps:
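Human lung fibroblast (MyoF system) cultures dosed for 24 h, then IL-8 measured by ELISA. Response taken relative to DMSO; parallel SRB total-protein staining for cytotoxicity.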

Experiment [11] in a line: BSK_MyoF_SRB: Viability Assessment in the BioMAP Diversity Plus: MyoF Assay (AID 2284267).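 Further: total protein by SRB absorbance in parallel cultures as cytotoxicity measure; cells assessed 24 h after compound addition.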 The conditions noted are these: primary human lung fibroblasts. An outline of the steps: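 Human lung fibroblasts dosed with chemical and assessed 24 h later for overt cytotoxicity in parallel cultures. Total protein quantified by sulforhodamine B staining (0.1% SRB after 10% TCA fixation), read at 560 nm, analysed in positive direction versus DMSO baseline.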

Read-out in experiment [12]: TIMP metallopeptidase inhibitor 1 (TIMP1), TIMP1 (gene 7076)
The experiment in a line: BSK_MyoF_TIMP1: BioMAP Diversity Plus: MyoF Assay for TIMP metallopeptidase inhibitor 1 (TIMP1) Biomarker Activity (AID 2284269). Particulars: primary human lung fibroblasts. An outline of the steps: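 Fibroblasts from human lung are dosed with chemical, cultured 24 h, and assayed for TIMP-1 by ELISA. Increases over the DMSO baseline are scored, with SRB total-protein staining run in parallel for cytotoxicity.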

In experiment [13] the target is human Retinoic Acid Receptor beta (RARb), RARB (gene 5915) (UniProt P10826). Briefly: ATG_RARb_TRANS: Attagene TRANS-FACTORIAL HepG2 Assay for human Retinoic Acid Receptor beta (AID 2283004; active means hit-call score of the fitted dose curve at least 0.9, where 1 is the maximum). An outline of the steps:
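HepG2 cells were transiently transfected with GAL4-UAS reporter units that report activity of exogenous chimeric NR-Gal4 proteins, then exposed to compound for 24 h. Reporter mRNA was quantified by RT-PCR with capillary electrophoresis fluorescence, as gain of signal over DMSO.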

In experiment [14] the target is Androgen receptor (Homo sapiens) (UniProt P10275). The experiment in a line: ATG_AR_TRANS: Attagene TRANS-FACTORIAL HepG2 Assay for human Androgen Receptor (AR) (AID 2282973; active means hit-call score of the fitted dose curve at least 0.9, where 1 is the maximum). Particulars: HepG2 Attagene TRANS-FACTORIAL AR reporter transcription. An outline of the steps:
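HepG2 cells transiently transfected with AR-Gal4 chimera and GAL4-UAS reporter units; chemical exposure 24 h. Reporter mRNA quantified by RT-PCR with fluorescent labelling and capillary electrophoresis; gain-of-signal fitted against DMSO.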

For experiment [15], the target named is rat Thyrotropin Releasing Hormone Receptor (TRH), Trhr (gene 25570) (UniProt Q01717). The experiment in a line: NVS_GPCR_rTRH: NovaScreen (NVS) G Protein-Coupled Receptor Assay for rat Thyrotropin Releasing Hormone Receptor (TRH) (AID 2283329; active means hit-call score of the fitted dose curve at least 0.9, where 1 is the maximum;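 further: hit means lower bound tracer signal versus DMSO baseline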). A digest of the protocol: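 Rat forebrain membrane prep, radioligand displacement, filter scintillation readout at 4 h. Single conc 25 uM, duplicate; actives retested as concentration series. DMSO = negative control/baseline.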

Experiment [16] deals with Glucocorticoid receptor (Homo sapiens) (UniProt P04150). The experiment in a line: ATG_GR_TRANS: Attagene TRANS-FACTORIAL HepG2 Assay for human Glucocorticoid Receptor (GR) (AID 2282978; active means hit-call score of the fitted dose curve at least 0.9, where 1 is the maximum;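 further: activators score as hits since higher reporter transcript over DMSO is fitted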). Particulars: HepG2 Attagene TRANS GR reporter, mRNA transcription. A digest of the protocol: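 Transient MRTU transfection of HepG2 (GAL4-UAS reporters, exogenous NR-GAL4 chimeras), 24 h dosing. Readout: reporter transcript via RT-PCR + capillary electrophoresis fluorescence. Positive direction vs DMSO baseline.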

Experiment [17] concerns the target Retinoic acid receptor alpha (Homo sapiens) (UniProt P10276). Briefly: ATG_RARa_TRANS: Attagene TRANS-FACTORIAL HepG2 Assay for human Retinoic Acid Receptor alpha (RARa) (AID 2283005; active means hit-call score of the fitted dose curve at least 0.9, where 1 is the maximum). A digest of the protocol:
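Reporter transcripts, measured by RT-PCR with fluorescent labeling and capillary electrophoresis after 24 h dosing, reflect activity of an exogenous human RARa–GAL4 fusion in transiently transfected HepG2. Fitted for increase relative to DMSO.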

The target in experiment [18] is human Retinoic Acid Receptor gamma (RARg), RARG (gene 5916) (UniProt P13631). Briefly: ATG_RARg_TRANS: Attagene TRANS-FACTORIAL HepG2 Assay for human Retinoic Acid Receptor gamma (RARg) (AID 2283009; active means hit-call score of the fitted dose curve at least 0.9, where 1 is the maximum). An outline of the steps: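 HepG2 cells transiently transfected with multiplexed reporter units expressing chimeric RARg-GAL4 and GAL4-UAS-driven reporters; 24 h compound exposure. Reporter mRNA quantified by RT-PCR with fluorescent labelling and capillary electrophoresis; gain-of-signal fitted relative to DMSO baseline.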

Experiment [19] in a line: CEETOX_H295R_MTT_cell_viability: Viability Assessment in the CeeTox HT-H295R MTT Assay (AID 2283718). A digest of the protocol:
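MTT reduction (0.5 mg/ml, 4 h at 37 C; absorbance at 570 and 650 nm) gave viability as background-corrected percent change versus controls. H295R cells had 48 h forskolin (10 uM) prestimulation, then 48 h chemical exposure at 0.1% DMSO.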

The target of experiment [20] is human Peripheral-type Benzodiazepine Receptor (PBR), TSPO (gene 706) (UniProt P30536). The experiment in a line: NVS_MP_hPBR: NovaScreen (NVS) Membrane Protein Assay for human Peripheral-type Benzodiazepine Receptor (PBR) (AID 2283331; active means hit-call score of the fitted dose curve at least 0.9, where 1 is the maximum;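 further: hits reduce radioligand binding relative to DMSO baseline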). A digest of the protocol: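 Scintillation counts of filter-bound radioligand served as read-out after 1 h chemical dosing of human colonic membrane preparations. Activity was scored as signal loss against DMSO; initial duplicates at 25 uM, confirmatory concentration series afterward.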

Where “and” joins values, the source holds several entries; their conditions need not be identical. Equal values may be shown once. Results filed as inconclusive are left out. Some compounds were tested as several samples or in several runs, with calls that do not always agree. Calls of active or inactive are those of the source. How the source made its calls, unless noted: active means hit-call score of the fitted dose curve at least 0.9, where 1 is the maximum; inactive means score below 0.9.

Chain of Retinoic acid receptor alpha (Homo sapiens) (P10276 whole entry, looked up, the tested form may be a part): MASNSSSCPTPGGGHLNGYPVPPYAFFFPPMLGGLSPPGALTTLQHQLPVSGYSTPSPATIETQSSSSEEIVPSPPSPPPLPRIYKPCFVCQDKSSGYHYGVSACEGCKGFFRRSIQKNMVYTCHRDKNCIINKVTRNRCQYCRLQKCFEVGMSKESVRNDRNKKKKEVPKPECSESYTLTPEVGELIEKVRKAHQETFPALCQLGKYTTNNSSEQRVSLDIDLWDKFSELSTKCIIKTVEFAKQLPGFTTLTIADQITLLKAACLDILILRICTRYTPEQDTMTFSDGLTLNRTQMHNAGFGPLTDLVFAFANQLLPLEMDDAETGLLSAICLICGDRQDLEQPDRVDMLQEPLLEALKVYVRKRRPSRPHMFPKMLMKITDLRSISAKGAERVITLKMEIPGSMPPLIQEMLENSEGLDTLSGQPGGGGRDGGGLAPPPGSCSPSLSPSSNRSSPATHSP
Chain of Tumor necrosis factor (Homo sapiens) (P01375 whole entry, looked up): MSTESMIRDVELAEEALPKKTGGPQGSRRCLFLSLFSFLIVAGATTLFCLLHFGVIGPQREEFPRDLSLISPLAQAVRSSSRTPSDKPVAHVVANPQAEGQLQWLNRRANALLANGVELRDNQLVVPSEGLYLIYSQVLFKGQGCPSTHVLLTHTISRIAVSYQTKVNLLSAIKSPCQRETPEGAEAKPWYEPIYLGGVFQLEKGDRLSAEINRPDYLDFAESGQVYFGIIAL
Chain of Glucocorticoid receptor (Homo sapiens) (P04150 whole entry, looked up, the tested form may be a part): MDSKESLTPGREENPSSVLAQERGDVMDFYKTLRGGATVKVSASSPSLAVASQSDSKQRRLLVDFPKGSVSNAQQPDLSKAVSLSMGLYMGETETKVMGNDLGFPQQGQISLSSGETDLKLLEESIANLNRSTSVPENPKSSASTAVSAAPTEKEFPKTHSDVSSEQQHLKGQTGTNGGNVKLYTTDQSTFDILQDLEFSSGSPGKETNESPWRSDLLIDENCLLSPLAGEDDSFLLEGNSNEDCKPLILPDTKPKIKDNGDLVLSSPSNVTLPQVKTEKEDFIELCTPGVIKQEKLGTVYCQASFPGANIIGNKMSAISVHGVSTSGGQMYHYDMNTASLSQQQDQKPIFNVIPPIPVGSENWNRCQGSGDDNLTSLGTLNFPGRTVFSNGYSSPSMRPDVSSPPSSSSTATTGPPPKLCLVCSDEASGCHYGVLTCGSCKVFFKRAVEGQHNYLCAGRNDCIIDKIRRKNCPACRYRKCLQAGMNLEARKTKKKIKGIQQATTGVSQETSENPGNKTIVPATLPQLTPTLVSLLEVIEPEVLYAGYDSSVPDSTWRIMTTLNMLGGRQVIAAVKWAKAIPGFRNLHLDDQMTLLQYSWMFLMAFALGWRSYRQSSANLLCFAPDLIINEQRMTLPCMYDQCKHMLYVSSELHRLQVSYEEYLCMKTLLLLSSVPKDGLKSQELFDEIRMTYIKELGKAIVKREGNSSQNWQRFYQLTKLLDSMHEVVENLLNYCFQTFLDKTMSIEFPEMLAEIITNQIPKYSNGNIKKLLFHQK
Chain of human Retinoic Acid Receptor beta (RARb), RARB (gene 5915) (P10826 whole entry, looked up, the tested form may be a part): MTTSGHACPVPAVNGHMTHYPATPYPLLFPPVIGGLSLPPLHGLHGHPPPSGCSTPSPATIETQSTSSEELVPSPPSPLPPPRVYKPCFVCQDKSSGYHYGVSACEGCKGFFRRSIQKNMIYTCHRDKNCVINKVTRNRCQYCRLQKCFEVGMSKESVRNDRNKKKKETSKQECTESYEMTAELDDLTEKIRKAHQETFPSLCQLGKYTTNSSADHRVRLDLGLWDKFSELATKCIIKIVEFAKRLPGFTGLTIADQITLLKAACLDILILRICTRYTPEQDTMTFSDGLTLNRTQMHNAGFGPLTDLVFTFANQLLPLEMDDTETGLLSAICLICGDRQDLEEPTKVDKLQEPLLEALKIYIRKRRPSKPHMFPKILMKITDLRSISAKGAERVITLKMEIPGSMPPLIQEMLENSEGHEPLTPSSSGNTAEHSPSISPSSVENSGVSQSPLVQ
Chain of human Retinoic Acid Receptor gamma (RARg), RARG (gene 5916) (P13631 whole entry, looked up, the tested form may be a part): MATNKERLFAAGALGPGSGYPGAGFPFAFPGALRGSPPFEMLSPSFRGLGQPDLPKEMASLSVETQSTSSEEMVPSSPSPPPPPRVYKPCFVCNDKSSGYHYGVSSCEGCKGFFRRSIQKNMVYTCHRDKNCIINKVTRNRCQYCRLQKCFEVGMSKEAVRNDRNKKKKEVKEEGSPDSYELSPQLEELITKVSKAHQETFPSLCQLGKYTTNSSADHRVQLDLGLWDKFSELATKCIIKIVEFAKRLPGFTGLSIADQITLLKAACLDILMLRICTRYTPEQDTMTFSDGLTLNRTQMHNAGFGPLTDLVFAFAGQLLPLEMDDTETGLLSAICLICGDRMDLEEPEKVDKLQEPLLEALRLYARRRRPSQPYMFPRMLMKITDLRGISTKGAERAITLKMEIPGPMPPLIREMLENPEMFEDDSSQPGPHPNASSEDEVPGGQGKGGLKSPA
Chain of rat Thyrotropin Releasing Hormone Receptor (TRH), Trhr (gene 25570) (Q01717 whole entry, looked up): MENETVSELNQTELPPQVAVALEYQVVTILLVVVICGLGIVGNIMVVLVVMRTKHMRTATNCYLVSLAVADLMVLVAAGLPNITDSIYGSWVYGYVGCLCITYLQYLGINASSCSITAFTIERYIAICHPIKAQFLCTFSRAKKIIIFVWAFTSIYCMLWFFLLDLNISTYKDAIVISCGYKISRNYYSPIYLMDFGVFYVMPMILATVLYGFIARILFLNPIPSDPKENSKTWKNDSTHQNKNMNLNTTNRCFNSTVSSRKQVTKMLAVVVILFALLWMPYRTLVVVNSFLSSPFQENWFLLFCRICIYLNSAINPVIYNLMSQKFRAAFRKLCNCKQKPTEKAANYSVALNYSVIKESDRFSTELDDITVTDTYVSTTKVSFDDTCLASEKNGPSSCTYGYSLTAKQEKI
Chain of Androgen receptor (Homo sapiens) (P10275 whole entry, looked up, the tested form may be a part): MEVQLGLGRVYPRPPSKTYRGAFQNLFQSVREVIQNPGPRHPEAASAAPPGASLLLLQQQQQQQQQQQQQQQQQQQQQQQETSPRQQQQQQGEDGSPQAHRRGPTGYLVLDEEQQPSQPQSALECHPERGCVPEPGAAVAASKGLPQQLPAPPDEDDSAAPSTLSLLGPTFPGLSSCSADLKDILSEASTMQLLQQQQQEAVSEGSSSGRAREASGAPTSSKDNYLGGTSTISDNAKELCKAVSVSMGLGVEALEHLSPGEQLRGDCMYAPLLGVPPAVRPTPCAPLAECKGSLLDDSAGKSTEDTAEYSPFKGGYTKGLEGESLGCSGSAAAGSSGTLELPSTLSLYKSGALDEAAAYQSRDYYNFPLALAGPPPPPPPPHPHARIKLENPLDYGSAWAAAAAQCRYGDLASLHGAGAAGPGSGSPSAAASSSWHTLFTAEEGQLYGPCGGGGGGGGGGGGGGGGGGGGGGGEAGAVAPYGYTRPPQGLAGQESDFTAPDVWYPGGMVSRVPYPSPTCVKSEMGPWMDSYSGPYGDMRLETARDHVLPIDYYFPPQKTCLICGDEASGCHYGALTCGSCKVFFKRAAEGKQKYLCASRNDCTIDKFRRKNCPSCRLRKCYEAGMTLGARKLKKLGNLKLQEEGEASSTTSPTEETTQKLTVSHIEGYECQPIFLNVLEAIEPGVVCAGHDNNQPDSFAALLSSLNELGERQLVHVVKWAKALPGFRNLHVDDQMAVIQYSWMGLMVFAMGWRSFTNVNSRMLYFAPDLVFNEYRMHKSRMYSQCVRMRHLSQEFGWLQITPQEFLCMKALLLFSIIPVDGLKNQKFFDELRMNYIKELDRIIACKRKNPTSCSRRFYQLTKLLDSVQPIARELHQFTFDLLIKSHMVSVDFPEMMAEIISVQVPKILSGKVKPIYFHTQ
Chain of human Peripheral-type Benzodiazepine Receptor (PBR), TSPO (gene 706) (P30536 whole entry, looked up): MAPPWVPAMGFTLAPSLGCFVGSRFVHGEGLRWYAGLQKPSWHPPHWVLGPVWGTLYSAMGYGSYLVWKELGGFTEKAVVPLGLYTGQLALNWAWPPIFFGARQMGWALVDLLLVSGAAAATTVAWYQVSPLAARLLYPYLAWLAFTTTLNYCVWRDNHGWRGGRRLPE

For orientation: AC50 means the midpoint of the concentration-response curve, whichever way the signal moves. With `CCC(C)c1cc([N+](=O)[O-])cc([N+](=O)[O-])c1OC(=O)C=C(C)C` (centres undefined), the AC50 is 20 µM (active) in experiment [1]; 20 µM (active) in experiment [2]; 30.8 µM (active) in [3]; 3.66 µM (active) in experiment [4]; 4.1 µM (active) in experiment [5]; 5.45 µM (active) in [6]. For the same molecule, the AC50 was 32.6 µM (active) in [7]; 12.3 µM (active) in [8]; 11.6 µM (active) in experiment [9]; 36.9 µM (active) in experiment [10]; 20.8 µM (active) in [11]; 13.5 µM (active) in [12].
Take `CCC(Br)(CC)C(=O)NC(N)=O`: the result in experiment [13] was inactive.
In the case of `COc1cc(OC)nc(Oc2cccc(Oc3nc(OC)cc(OC)n3)c2C(=O)O)n1`, the molecule was classed as inactive in experiment [14] and in experiment [15].
As for `CC(C)C#N`, the call in [16], in [17] and in experiment [18] was inactive.
Take `N#Cc1cc(I)c(O)c(I)c1`: the result in [14], in experiment [16], in experiment [13], in [17] and in experiment [18] was inactive.
For the molecule `Nc1ccc(Cl)c(Cl)c1`, the call in [19] was inactive.
For `O=[N+]([O-])O`, in experiment [18], the molecule was called inactive.
In the case of `Nc1cc(Cl)cc(Cl)c1`, the molecule was called inactive in experiment [15].
For the molecule `O=C1C(Cl)=C(Cl)C(=O)C(Cl)=C1Cl`, the molecule was called inactive in experiment [14] and in experiment [18]. The AC50 was 34.4 µM (active) in experiment [20]; 26.4 µM (active) in experiment [1]; 32.6 µM (active) in experiment [2]; 20 µM (active) in [3]; 20.5 µM (active) in experiment [4]; 16.6 µM (active) in experiment [5]. The AC50 in experiment [6] was 23.8 µM (active); in [7] it was 30.9 µM (active); in experiment [8], 25 µM (active); in experiment [9], 29.9 µM (active); in experiment [10], 32 µM (active); in experiment [11], 29.6 µM (active). Further, the AC50 in experiment [12] is 28 µM (active).
As for `ClC1=C(Cl)[C@]2(Cl)[C@@H]3[C@@H](Cl)[C@H](Cl)C[C@@H]3[C@@]1(Cl)C2(Cl)Cl`, the molecule was classed as inactive in experiment [16] and in experiment [18].
For `O=C(CCl)c1ccccc1`, the call in experiment [13], in experiment [17] and in [18] was inactive.
Take `CCOC(=O)COc1ccc(Cl)cc1Cl`: the call in experiment [13] was inactive.
Consider `Nc1c(Cl)c(Cl)c(Cl)c(Cl)c1Cl`, for which the result in experiment [14], in [16], in experiment [13], in experiment [17] and in experiment [18] was inactive.
`Oc1ccc(Cl)cc1`: the call in [13] and in experiment [15] was inactive. The AC50 in experiment [20] was 12.3 µM (active).
As to `COCC(=O)N(c1c(C)cccc1C)N1CCOC1=O`, the outcome in experiment [1], in experiment [2], in [3], in experiment [4], in experiment [5] and in experiment [6] was inactive. In addition, the result in experiment [7], in [8], in experiment [9], in experiment [10], in [11] and in experiment [12] was inactive.
In the case of `C=C(Cl)Cl`, the molecule was classed as inactive in experiment [14], in experiment [13], in experiment [17] and in experiment [18].
Regarding `O=C(O)CCCc1ccc(N(CCCl)CCCl)cc1`, the result in experiment [1], in experiment [5], in [6], in [7], in experiment [8] and in experiment [9] was inactive. For the same molecule, the result in [10], in experiment [11] and in experiment [12] was inactive. The AC50 in [2] is 3.48 µM (active) and 5.7 µM (active); in experiment [3] it was 23.6 µM (active) and 20 µM (active); in experiment [4], 24.4 µM (active) and 30.1 µM (active); in [9], 0.016 µM (active).
